Data as given in PubChem BioAssay (NCATS).
Inconclusive results are not listed. Active and inactive are the calls of the source. Unless noted, the call rests on the fitted dose curve; in most records, active means well fitted curve in the direction sought with a large enough effect; inconclusive means small, poorly fitted or top-dose-only effect, or another doubt; inactive means no such curve, though single readings can be large; an effect the other way counts as inactive or inconclusive. Where a SMILES comes first, the peptide text is derived from it. [ ]: non-standard residue; d: D form. The star is where a group is joined. Dolaproine = CO[C@@H]([C@@H]1CCCN1)[C@@H](C)C(=O)O; Dil = CC[C@H](C)[C@H](NC)[C@@H](CC(=O)O)OC; Doe = c1ccc(C[C@H](N*)c2nccs2)cc1; Aib = CC(C)(N)C(=O)O

How the values were obtained:
[1] = P-glycoprotein substrates identified in KB-8-5-11 adenocarcinoma cell line, qHTS therapeutic library screen (AID 1346987); further: nearly all actives have a fitted effect of over 65% in size; further: potency means the concentration at half of the fitted maximal effect
Method in brief: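 KB-8-5-11, a colchicine-selected P-gp-overexpressing KB-3-1 subline, was grown without colchicine for the assay. Cells were seeded at 500 cells/well, dosed in concentration-response and incubated 72 h at 37 degree C, 5% CO2. Viability was read by CellTiter-Glo luminescence.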

[2] = test system: Zika virus NS2B-NS3 protease (unlinked complex); assay: Primary screen GU Rhodamine qHTS for Zika virus inhibitors: Unlinked NS2B-NS3 protease assay (AID 1347159); further: nearly all actives have a fitted effect of over 60% in size; further: potency means the concentration at half of the fitted maximal effect; on activity change, negative = inhibition: on the % scale 0 is the no-effect control and ±100 the full control effect
Method in brief: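 Noncovalent NS2B hydrophilic domain–NS3 protease domain complex (25 nM) preincubated 15 min at room temperature with compounds (up to 114 microM) in 10 mM Tris-HCl pH 8.0, 0.01% Tween 20; 1.5 microM Rhodamine110 substrate added, fluorescence change over 15 min fitted to Hill equation.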

[3] = biological target: Cytochrome P450 2D6 (Homo sapiens) (UniProt P10635); assay: Cytochrome P450 family 2 subfamily D member 6 (CYP2D6) small molecule antagonists: luciferase biochemical (cell-free) qHTS assay (AID 1645840; active means well fitted curve in the direction sought with a large enough effect in the repeat runs; an effect the other way counts as inactive or inconclusive; further: nearly all actives have a fitted effect of over 55% in size; further: potency means the concentration at half of the fitted maximal effect; on activity change, negative = inhibition: on the % scale 0 is the no-effect control and ±100 the full control effect)
Cytochrome P450 2D6 (Homo sapiens), sequence (P10635 whole entry, looked up): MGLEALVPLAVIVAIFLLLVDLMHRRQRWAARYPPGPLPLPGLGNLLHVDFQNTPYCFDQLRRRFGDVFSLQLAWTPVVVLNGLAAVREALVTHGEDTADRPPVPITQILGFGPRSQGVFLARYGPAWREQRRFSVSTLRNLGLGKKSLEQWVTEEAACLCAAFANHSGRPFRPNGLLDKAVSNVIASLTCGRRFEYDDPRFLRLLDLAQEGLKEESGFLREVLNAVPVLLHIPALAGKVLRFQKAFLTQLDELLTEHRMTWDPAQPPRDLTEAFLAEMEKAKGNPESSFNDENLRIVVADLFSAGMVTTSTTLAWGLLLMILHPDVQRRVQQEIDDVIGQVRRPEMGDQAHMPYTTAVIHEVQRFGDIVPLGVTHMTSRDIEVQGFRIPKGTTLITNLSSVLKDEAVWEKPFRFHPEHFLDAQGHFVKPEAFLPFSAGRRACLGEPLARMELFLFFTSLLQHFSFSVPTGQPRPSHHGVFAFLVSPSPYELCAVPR
Method in brief: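 P450-Glo luminescent screen: recombinant CYP2D6 enzyme–proluciferin substrate mix preincubated with compound 10 min at room temperature, then NADPH regeneration added for 1 h at room temperature. Detection reagent added for 20 min; luciferin light read as relative luminescence units.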

[4] = biological target: Cytochrome P450 2C9 (Homo sapiens) (UniProt P11712); assay: Cytochrome P450 family 2 subfamily C member 9 (CYP2C9) small molecule antagonists: luciferase biochemical (cell-free) qHTS assay (AID 1645842; active means well fitted curve in the direction sought with a large enough effect in the repeat runs; an effect the other way counts as inactive or inconclusive; further: nearly all actives have a fitted effect of over 55% in size; further: potency means the concentration at half of the fitted maximal effect; on activity change, negative = inhibition: on the % scale 0 is the no-effect control and ±100 the full control effect)
Cytochrome P450 2C9 (Homo sapiens), sequence (P11712 whole entry, looked up): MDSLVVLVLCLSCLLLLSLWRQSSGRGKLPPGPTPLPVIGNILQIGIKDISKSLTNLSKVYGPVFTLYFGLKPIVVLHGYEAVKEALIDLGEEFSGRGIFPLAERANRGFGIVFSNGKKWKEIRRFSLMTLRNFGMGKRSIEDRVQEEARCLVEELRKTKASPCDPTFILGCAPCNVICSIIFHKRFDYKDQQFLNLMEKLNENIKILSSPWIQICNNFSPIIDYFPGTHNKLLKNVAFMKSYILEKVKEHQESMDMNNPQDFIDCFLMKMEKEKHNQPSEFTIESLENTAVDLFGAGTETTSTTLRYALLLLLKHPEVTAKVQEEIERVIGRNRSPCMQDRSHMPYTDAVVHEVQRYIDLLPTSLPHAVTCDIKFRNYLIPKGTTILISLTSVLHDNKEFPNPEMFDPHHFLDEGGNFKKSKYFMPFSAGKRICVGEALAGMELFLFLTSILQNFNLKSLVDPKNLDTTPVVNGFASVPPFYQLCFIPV
Method in brief: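 Luminescence, after 20 min with luciferin detection reagent, reflected CYP2C9 turnover during a 1 h NADPH-driven reaction at 37C. Enzyme-substrate mix contained 0.4% bovine serum albumin and was preincubated with compound 10 min at room temperature.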

[5] = Primary qHTS for inhibitors of nuclear receptor binding SET domain protein 2 (NSD2) in an RCH-ACV wild type WT cells (2C) (AID 1645877); further: nearly all actives have a fitted effect of over 70% in size; further: potency means the concentration at half of the fitted maximal effect
HEK293 = assay: Cytotoxic Profiling of Annotated Libraries Using Quantitative High-Throughput Screening (AID 1296008); details: Five cell lines viability, CellTiter-Glo ATP luminescence, 48-72 h; max response: stronger effect = lower value; further: nearly all actives have a fitted effect of over 60% in size; further: potency means the concentration at half of the fitted maximal effect; on max response: on the % scale 0 is the no-effect control and ±100 the full control effect
Method in brief: (§1)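 Cytotoxicity was measured as CellTiter-Glo ATP luminescence, read after 10 min at room temperature. Compound treatment of the cells lasted 48 or 72 hr at 37 degrees Celsius in a qHTS format.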

HaCat [6] = assay: as above; details: Five cell lines viability, CellTiter-Glo ATP luminescence, 48-72 h; max response: stronger effect = lower value
Method in brief: as §1

KB-3-1 = assay: as above; details: Five cell lines viability, CellTiter-Glo ATP luminescence, 48-72 h; max response: stronger effect = lower value
Method in brief: as §1

SKOV3 = assay: Primary qHTS to identify gynecologic anti-cancer compounds using libraries of approved drugs and bioactive compounds (AID 1345084); details: Gynecologic cancer cell panel viability, ATPlite luminescence, 48 h; series mostly up to 57.5 µM; further: nearly all actives have a fitted effect of over 55% in size; further: potency means the concentration at half of the fitted maximal effect
Method in brief: (§2)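 Five-point cytotoxicity, 48 h drug exposure at 37 C, 5% CO2, on cells seeded 16 h beforehand. ATP content read by ATPlite luminescence.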

[7] = Primary qHTS for inhibitors of nuclear receptor binding SET domain protein 2 (NSD2) in an isogenic RCH-ACV NSD2 p.E1099K mutant (9B) (AID 1645876); further: nearly all actives have a fitted effect of over 70% in size; further: potency means the concentration at half of the fitted maximal effect
HeLa = assay: Primary qHTS to identify gynecologic anti-cancer compounds using libraries of approved drugs and bioactive compounds (AID 1345084); details: Gynecologic cancer cell panel viability, ATPlite luminescence, 48 h; series mostly up to 57.5 µM; further: nearly all actives have a fitted effect of over 55% in size; further: potency means the concentration at half of the fitted maximal effect
Method in brief: as §2

[8] = Confirmatory qHTS for VERO E6 Cytotoxicity Assay: Counterscreen for SARS-CoV-2 CPE Assay (AID 1508605; calls by dose curve; further: on the % scale 0 is the no-effect control and ±100 the full control effect; nearly all actives have a fitted effect of over 60% in size)
HACAT [9] = assay: qHTS assay to identify novel small-molecules to repurpose for Merkel cell carcinoma treatment (AID 1296009); details: MCC and control cell lines, CellTiter-Glo viability, 72 h; at 44.8 µM (top of the series) unless noted; further: nearly all actives have a fitted effect of over 60% in size
Method in brief: (§3)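 72 hr, 37 degree celsius; NPC 8-pt / MIPE 11-pt dose response; compound pinned in DMSO; CellTiter-Glo, 10 min RT, luminescence; normalized to no-cell and DMSO controls.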

[10] = biological target: Catechol O-methyltransferase (Homo sapiens) (UniProt P21964); assay: Confirmatory Screen for Target Class Profiling of Small Molecule Inhibitors of Methyltransferases (AID 1745852); details: MTase-Glo luminescence, SAH detection, recombinant enzyme; measured here: COMT max response; stronger effect = lower value
Catechol O-methyltransferase (Homo sapiens), sequence (P21964 whole entry, looked up): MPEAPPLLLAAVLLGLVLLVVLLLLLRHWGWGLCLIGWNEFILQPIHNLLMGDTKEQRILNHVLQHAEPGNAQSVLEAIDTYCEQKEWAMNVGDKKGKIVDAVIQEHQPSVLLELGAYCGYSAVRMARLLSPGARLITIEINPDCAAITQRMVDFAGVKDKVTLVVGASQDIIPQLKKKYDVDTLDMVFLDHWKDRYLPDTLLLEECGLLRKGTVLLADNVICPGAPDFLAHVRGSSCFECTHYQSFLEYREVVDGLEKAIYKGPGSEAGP

[11] = biological target: Guanidinoacetate N-methyltransferase (Homo sapiens) (UniProt Q14353); assay: as above; details: activity change, negative = inhibition: at 57.3 µM (top of the series) unless noted
[12] = biological target: Nicotinamide N-methyltransferase (Homo sapiens) (UniProt P40261); assay: as above; details: MTase-Glo luminescence, SAH detection, recombinant enzyme; measured here: NNMT max response; stronger effect = lower value
Nicotinamide N-methyltransferase (Homo sapiens), sequence (P40261 whole entry, looked up): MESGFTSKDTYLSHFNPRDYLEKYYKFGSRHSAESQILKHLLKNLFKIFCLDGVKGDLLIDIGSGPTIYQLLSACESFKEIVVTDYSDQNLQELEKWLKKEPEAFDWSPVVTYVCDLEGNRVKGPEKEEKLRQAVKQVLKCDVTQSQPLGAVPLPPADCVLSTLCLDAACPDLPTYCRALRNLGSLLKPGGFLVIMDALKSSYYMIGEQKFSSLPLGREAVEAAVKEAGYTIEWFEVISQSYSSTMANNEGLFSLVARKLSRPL

[13] = biological target: Phenylethanolamine N-methyltransferase (Homo sapiens) (UniProt P11086); assay: as above; details: MTase-Glo luminescence, SAH detection, recombinant enzyme; measured here: PNMT max response; stronger effect = lower value
Phenylethanolamine N-methyltransferase (Homo sapiens), sequence (P11086 whole entry, looked up): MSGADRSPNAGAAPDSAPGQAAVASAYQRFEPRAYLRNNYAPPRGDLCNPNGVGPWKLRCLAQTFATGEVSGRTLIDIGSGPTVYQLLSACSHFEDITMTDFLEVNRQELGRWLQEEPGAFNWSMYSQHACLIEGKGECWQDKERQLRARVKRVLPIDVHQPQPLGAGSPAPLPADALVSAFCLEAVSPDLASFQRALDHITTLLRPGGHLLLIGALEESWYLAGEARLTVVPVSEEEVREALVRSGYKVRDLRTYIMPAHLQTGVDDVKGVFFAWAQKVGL

NIH3T3 = assay: qHTS assay to identify novel small-molecules to repurpose for Merkel cell carcinoma treatment (AID 1296009); details: MCC and control cell lines, CellTiter-Glo viability, 72 h; at 44.8 µM (top of the series) unless noted; further: nearly all actives have a fitted effect of over 60% in size
Method in brief: as §3

[14] = P-glycoprotein substrates identified in KB-3-1 adenocarcinoma cell line, qHTS therapeutic library screen (AID 1346986); further: nearly all actives have a fitted effect of over 60% in size
Method in brief: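 Cells seeded 500/well in DMEM/10% FCS; compounds pinned in dose-response; 72 h incubation; CellTiter-Glo added, 5 min, luminescence. KB-8-5-11 run ±tariquidar to test reversal of P-gp resistance.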

COc1cccc(NCC(F)Cn2c3ccc(Br)cc3c3cc(Br)ccc32)c1 (stereo not drawn)
inactive: Potency [2] | Potency [3]
active: Potency [1] 14600 nM | Potency [4] 7560 nM | Potency [5] 20500 nM | Potency (HEK293) 13000 nM | Potency (HaCat [6]) 8200 nM | Potency (KB-3-1) 18400 nM | Potency (SKOV3) 14100 nM

C[C@]12CC[C@H](O)CC1=CC[C@@H]1C2CC[C@]2(C)[C@@H](C3=CC(=O)OC3)CC[C@]12O (stereo partly drawn)
active: Potency [7] 3190 nM | Potency [5] 4500 nM

CC/C=C/C=C/C1(C)OC(OC)=C(C(=O)C2C(C)C(=O)c3cc(OC)c(O)c(O)c3C2(C)O)C1=O (stereo not drawn)
active: Potency [2] 6310 nM | Potency [5] 7090 nM

C[C@]12CC[C@H](O[C@@H]3O[C@H](CO)[C@@H](O)[C@H](O)[C@H]3O)CC1=CC[C@@H]1C2CC[C@]2(C)[C@@H](C3=CC(=O)OC3)CC[C@]12O (stereo partly drawn)
active: Potency [1] 4850 nM | Potency [7] 2420 nM | Potency [5] 5410 nM

COC1CC(OC2CCC3(C=O)C(CCC4C3CCC3(C)C(C5=CC(=O)OC5)CCC43O)C2)OC(C)C1O (stereo not drawn)
active: Potency [1] 178 nM | Potency [7] 79.6 nM | Potency [5] 126 nM | Potency (HEK293) 112 nM | Potency (HaCat [6]) 2820 nM | Potency (KB-3-1) 252 nM | Potency (HeLa) 224 nM | Potency (SKOV3) 199 nM

CN1CN(c2ccccc2)C2(CCN(CCCC(=O)c3ccc(F)cc3)CC2)C1=O
inactive: Potency [2] | Potency [8] | max response (HaCat [6]) 2.53% | max response (KB-3-1) -4.39% | Potency (SKOV3)
active: Potency [7] 23000 nM | Potency [5] 25800 nM | Potency (HEK293) 14600 nM

CC[C@H](C)[C@@H]([C@@H](CC(=O)N1CCC[C@H]1[C@H](OC)[C@@H](C)C(=O)N[C@@H](Cc1ccccc1)c1nccs1)OC)N(C)C(=O)[C@@H](NC(=O)C(C)(C)N)C(C)C (H-[Aib]V[Dil][Dolaproine]-Doe)
active: Potency [1] 146 nM | Potency (KB-3-1) 1 nM
inactive: Potency [7] | Potency [5] | max response (HEK293) -94.9% | outcome (HaCat [6]) | outcome (HACAT [9]) | Potency (SKOV3)

Cc1[nH]c2ccc(Cl)cc2c1CCN(C)C
-4.68%: activity [12]
-4.16%: activity [10]
active: Potency [3] 3380 nM
-1.82%: activity change, negative = inhibition [11]
inactive: Potency [1] | Potency [2] | Potency [4] | Potency [7] | outcome (NIH3T3)
-3.11%: activity [13]

CCC1CC2CN3CCc4c([nH]c5ccccc45)C(C(=O)OC)(C2)C13 (stereo not drawn)
inactive: Potency [14] | Potency [1] | Potency [2] | Potency [7] | Potency [5] | outcome (KB-3-1) | Potency (HeLa)

Cc1ccc(Cn2nc(C(=O)N[C@@H]3C(C)(C)[C@@H]4CC[C@@]3(C)C4)cc2-c2ccc(Cl)c(C)c2)cc1
inactive: Potency [1] | Potency [3] | Potency [7] | Potency [5] | max response (KB-3-1) 0.44% | Potency (HeLa) | Potency (SKOV3)

C#CC1(O)CCC2C3CCC4=CC(=O)CCC4=C3C=CC21C (stereo not drawn)
active: Potency [1] 2910 nM | Potency (HeLa) 1120 nM
inactive: outcome (HaCat [6]) | outcome (HACAT [9]) | Potency (SKOV3)

C[C@@H]1O[C@@H](O[C@H]2CC[C@@]3(C)C(CC[C@@H]4C3CC[C@]3(C)[C@@H](C5=CC(=O)OC5)CC[C@]43O)C2)[C@H](O[C@@H]2O[C@H](CO)[C@@H](O)[C@H](O)[C@H]2O)[C@H](O)[C@H]1O (stereo partly drawn)
inactive: Potency [2]
active: Potency [1] 485 nM | Potency [7] 171 nM | Potency [5] 483 nM | Potency (HEK293) 485 nM | Potency (HaCat [6]) 2170 nM | Potency (KB-3-1) 862 nM | Potency (SKOV3) 2240 nM

C=C1[C@@H](O)[C@]2(O)OC[C@]34C2[C@]2(C)C(C[C@H]3OC(=O)[C@H](O)[C@@]14O)C(C)=CC(=O)[C@H]2O (stereo partly drawn)
active: Potency [7] 4470 nM | Potency [5] 3170 nM
inactive: Potency [2] | max response (HaCat [6]) 3.98% | Potency (HeLa) | Potency (SKOV3)
